Screening data deposited in PubChem by NMMLSC.
Only some compounds are listed: those with a hit (about 0.38% of all), similar ones and a draw of the others.
Rab2 wt GTP – modulators of GTP binding to Rab2A wildtype, primary screen, biochemical, dog, bead-based flow cytometry, multiplex; GST-Rab2 wt beads, Bodipy-GTP binding; Ras-related protein Rab-2A (Canis lupus familiaris), P61105; actives 0.19% (n = 190,000); AID 760, 2007; GTP binding activity, % at 10 µM;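 active = GTP binding activity at least 20 points away from 100%, either lowered or raised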;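 note: 0% = beads with excess unlabeled GTP and 100% = no-compound control corrected for plate trend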
Rac1 wt modul – wildtype Rac1 GTP binding modulators, primary screen, biochemical, GST-Rac1 beads, flow cytometry, multiplex. Ras-related C3 botulinum toxin substrate 1 (Homo sapiens), P63000. fluorescent GTP binding; actives lie on both sides; 0 = cold GTP competed, 100 = untreated. GTP binding activity (% of control), % at 10 µM. actives 0.27% (n = 190,000). AID 757, 2007;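 active = GTP binding activity at least 20 points away from the 100% control level, either lower or higher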
HRas wt GTP – modulators of GTP binding to HRas wildtype, primary screen, biochemical, bead-based flow cytometry, multiplex; GTPase HRas (Homo sapiens), P01112; GST-Ras wt beads, Bodipy-FL-GTP binding; actives lie on both sides; GTP binding activity, % at 10 µM; actives 0.14% (n = 190,000); AID 759, 2007;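 active = GTP binding activity at least 20% away from the 100% baseline, either lowered as inhibitor or raised as activator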;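 note: 0% = unlabeled GTP competition control and 100% = no-compound control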
Target sequence (P01112 whole entry, looked up): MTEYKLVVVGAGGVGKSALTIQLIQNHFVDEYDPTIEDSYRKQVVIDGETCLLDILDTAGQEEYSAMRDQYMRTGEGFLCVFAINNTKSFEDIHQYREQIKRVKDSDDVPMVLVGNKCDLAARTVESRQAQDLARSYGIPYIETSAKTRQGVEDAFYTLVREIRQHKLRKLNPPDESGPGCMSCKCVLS
Cdc42 wt GTP – modulators of GTP binding to wildtype Cdc42, primary screen, biochemical, multiplex bead flow cytometry, Bodipy-GTP; Cell division control protein 42 homolog (Homo sapiens), P60953; GST-Cdc42 beads; actives lie on both sides; percent activity (GTP binding), % at 10 µM; actives 0.2% (n = 190,000);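 active = percent activity GTP binding at least 20 points away from the 100% baseline, either down as inhibitor or up as activator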;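 note: median bead fluorescence of bound Bodipy-FL-GTP at 100 nM; 0% = excess unlabeled GTP control and 100% = no compound control; below 100% means less GTP binding so inhibitor and above means activator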
Target sequence (P60953 whole entry, looked up): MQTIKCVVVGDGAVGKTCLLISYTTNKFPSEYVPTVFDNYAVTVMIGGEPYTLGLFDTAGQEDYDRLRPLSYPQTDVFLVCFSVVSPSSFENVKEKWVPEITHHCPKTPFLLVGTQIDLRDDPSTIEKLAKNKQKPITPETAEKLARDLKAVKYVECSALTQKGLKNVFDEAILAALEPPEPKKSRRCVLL
Rac1 mut GTP – GTP binding modulators of activated mutant Rac1, primary screen, biochemical, bead-based flow cytometry, multiplex, fluorescent GTP; actives 0.11% (n = 190,000); GST-Rac1 activated beads; actives lie on both sides; 100% means binding = to untreated wells; AID 764, 2007; percent activity (GTP binding), % at 10 µM; Ras-related C3 botulinum toxin substrate 1 (Homo sapiens), P63000;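 active = GTP binding at least 20 percentage points away from the 100% baseline, in either direction, so actives lie on both sides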
Rab7 wt GTP bind – modulators of GTP binding to Rab7, primary screen, biochemical, wildtype, multiplex bead flow cytometry; GTP binding activity (percent of control), % at 10 µM; GST-Rab7 beads, fluorescent GTP binding; actives lie on both sides; untreated = 100%, excess cold GTP = 0%; AID 758, 2007; actives 0.055% (n = 190,000);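 active = fluorescent GTP binding to Rab7 beads changed by at least 20 points from the 100% baseline, either direction, mostly lower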;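 note: median green fluorescence of bound Bodipy-FL-GTP per Rab7 bead population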
Starred values were filed as active, the others as inactive; [ ] = remark or other dose.

SMILES	Rab2 wt GTP	Rac1 wt modul	HRas wt GTP	Cdc42 wt GTP	Rac1 mut GTP	Rab7 wt GTP bind
O=C(COc1ccccc1[N+](=O)[O-])Nc1cc(Cl)ccc1C(=O)O	83	87	85	80	79*	92
O=C(NCc1cccnc1)c1cccn2c(=O)c3sccc3nc12	82	76*	87	87	86	91
Cc1ccc(/C=C/C(=O)c2ccccc(=O)c2O)cc1C	81	82	84	78*	74*	87
CCOC(=O)c1cc(C(=O)OCC)c(=O)[nH]c1N1CCCC1	54*	51*	57*	56*	50*	24*
Cc1ccc(SCC(=O)Nc2cc([N+](=O)[O-])ccc2O)cc1	95	97	94	96	95	96
N=c1c(C(=O)NCc2ccco2)cc2c(=O)n3ccccc3nc2n1CCc1ccccc1	75*	72*	77*	80	87	91
COc1ccc(Cl)cc1NC(=O)Cn1c(NCCO)nc2ccccc21	99	100	99	95	94	101
COc1ccc(Cc2noc(CN(C)CC(O)c3ccccc3)n2)cc1OC (stereo unspecified)	96	98	94	92	93	95
O=C(CSc1nnc(-c2cccs2)o1)c1cccs1	96	96	98	97	95	97
COCCNc1nc2c(c(=O)n(Cc3ccc(OC)cc3)c(=O)n2C)n1C	95	94	92	94	95	93
C=CCn1c(O)c(N=NC(=O)c2ccccc2NS(=O)(=O)c2cccs2)c2ccccc21	85	92	88	94	88	88
Cc1cc(NS(=O)(=O)c2ccc(Nc3nc(-c4ccc(C)c(C)c4)cs3)cc2)no1	98	100	100	99	96	100
O=S(=O)(Nc1cc(Sc2ncn[nH]2)c(O)c2ccccc12)c1ccccc1	91	78*	92	95	89	91
Clc1ccccc1-c1ccc(/C=N/Nc2nncc(-c3ccccc3)n2)o1	85	79*	91	84	86	97
O=C(O)c1cc(-c2ccc(/C=C3/SC(=S)N(Cc4ccccc4)C3=O)o2)ccc1Cl	78*	74*	80	76*	77*	89
COc1cccc(N=Nc2c(N)[nH]n3c(=O)cc(-c4ccccc4)nc23)c1	88	93	92	92	91	94
CCOC(=O)Cn1c(=O)c2c(nc3n2CCN3Cc2ccccc2)n(C)c1=O	99	102	100	99	96	100
CCOC(=O)C1C(C(=O)NN)C1C(=O)Nc1ccccc1 (stereo unspecified)	100	102	101	102	100	98
O=C(NNC(=S)NCc1ccc(Cl)cc1)c1ccc(Br)o1	77*	90	90	78*	80	96
CCOC(=O)c1cc(C(=O)OCC)c(=O)[nH]c1C	100	111	97	107	100	97
O=C(/C(C=Nc1ccc(F)cc1)=C(/O)c1ccco1)C(F)(F)F	102	102	99	100	100	100
Cc1ccc(NC(=S)Nc2ccc3nc(-c4ccccn4)c(-c4ccccn4)nc3c2)cc1C	100	125*[activator]	103	101	104	105
Cc1ccc(O)c(C(=O)c2cnn(C(=O)Cc3csc(C)n3)c2)c1	85	93	77*	83	91	79*
COc1c(C)cc(Br)cc1C(=O)O	112	120*[activator]	111	116	101	102
CC(C)CC1=NN(C(=O)c2ccncc2)C(O)(C(F)(F)F)C1 (stereo unspecified)	99	103	100	100	100	101
SMILES	Rab2 wt GTP	Rac1 wt modul	HRas wt GTP	Cdc42 wt GTP	Rac1 mut GTP	Rab7 wt GTP bind
Oc1ccc(NC(=S)N=Nc2c(O)[nH]c3ccccc23)cc1	75*	70*	77*	71*	86	101
Cc1ccc(SCC(=O)NC(=O)NCCC(C)C)c(C)c1	102	101	101	99	99	106
COc1ccc(CN2CCN(C(=O)C3CCC(CNS(=O)(=O)c4ccc(C)cc4)CC3)CC2)c(OC)c1OC (stereo unspecified)	100	100	99	98	95	104
O=C(O)c1cc(C(=O)O)cc(-c2ccc(/C=c3/sc4nc5ccccc5n4c3=O)o2)c1	79*	81	82	80	80	92
NC(=O)COC(=O)c1cccc2c1-c1ccccc1C2=O	78*	72*	81	78*	85	92
O=C(CCc1ccccn1)N1CCCC(CNS(=O)(=O)c2cccs2)C1 (stereo unspecified)	62*	54*	60*	61*	53*	62*
Cc1ccc(NC(=S)N2CCC(N(C)CC3CCCO3)CC2)cc1 (stereo unspecified)	103	105	102	99	101	107
CC(=O)NNc1nc(-c2ccccc2)c2cc(Br)ccc2n1	102	105	100	101	98	100
CCC(C)(C)NC(=O)c1ccc2c(c1)N(CC(=O)OC)C(=O)C(C)(C)O2	103	120*[activator]	103	107	101	100
CCOc1ccccc1C(=O)Nc1cccc(-c2ccc3nncn3n2)c1	75*	73*	78*	73*	88	92
Cc1ccc(Nc2nnc(SCC(=O)NCCN3C(=O)CSC3=O)s2)cc1C	93	94	94	97	96	95
COc1ccc(-c2nn3c(-c4ccccn4)nnc3s2)cc1OC	79*	74*	80	82	89	86
Cc1ccc(NC(=S)N=Nc2c(O)[nH]c3ccccc23)cc1	84	84	87	86	89	87
Cc1nn(Cc2ccccc2)c(C)c1NC(=O)CSc1nc2c(c(C(F)(F)F)n1)CCc1ccccc1-2	83	75*	85	84	88	92
Cc1cccc(N2C(=O)CSC23CCCCC3)c1	103	107	101	102	98	109
CCc1cc2c(SCC#N)ncnc2s1	96	95	94	95	94	95
CCOc1ccc(NC(=O)c2cc(F)c(F)cc2Cl)cc1OCC	95	97	97	95	92	101
